The panel holds about 83,000 compounds, 20% with a hit somewhere; the sample as a whole holds those more often.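 Activity criterion: percent growth below 10, measured after cells in 96-well plates were exposed to a single compound concentration for 48 hours.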 A number with no mark means an inactive call. The source made the active and inactive calls.
Assays:
Assay in all cases: NCI-60 one-dose screen, 48 h (100 = growth as untreated, 0 = no growth, -100 = all killed)
Conditions in all cases: 10 µM unless noted
SK-MEL-2 melanoma = tested on: SK-MEL-2 melanoma
EKVX NSCLC = tested on: EKVX NSCLC
SN12C renal = tested on: SN12C renal
UO-31 renal = tested on: UO-31 renal
TK-10 renal = tested on: TK-10 renal
ACHN renal = tested on: ACHN renal
CAKI-1 renal = tested on: CAKI-1 renal
A498 renal = tested on: A498 renal
CCRF-CEM leukemia = tested on: CCRF-CEM leukemia
MOLT-4 leukemia = tested on: MOLT-4 leukemia

Compound	growth (SK-MEL-2 melanoma)	growth (EKVX NSCLC)	growth (SN12C renal)	growth (UO-31 renal)	growth (TK-10 renal)	growth (ACHN renal)	growth (CAKI-1 renal)	growth (A498 renal)	growth (CCRF-CEM leukemia)	growth (MOLT-4 leukemia)
NCCNC(=O)c1cccc(COc2ccccc2NC(=O)c2cc(Br)c(Br)[nH]2)c1	101%	89.9%	92.6%	90%	89%	101%	90.1%	81.1%	17.9%	68.7%
CNC(=O)c1cc(-c2ccc(NC(=S)Nc3cccc(C(F)(F)F)c3)cc2)nc2cccnc12	103%	98.1%	97.3%	81.8%	102%	94.8%	91.3%	88.8%	88%	117%
CC1(C)CC[C@]2(C(=O)O)CC[C@]3(C)C(=CC[C@@H]4[C@@]5(C)CC[C@H](NOCCCN)C(C)(C)[C@@H]5CC[C@]43C)[C@@H]2C1	93.3%	83.9%	83.5%	71.4%	122%	97.8%	93.7%	–	66.4%	75.3%
O=C1[C@@H]2Cc3c([nH]c4ccccc34)[C@@H](c3ccc(Cl)cc3)N2C(=O)CN1C1CCN(Cc2c(F)cccc2F)CC1	67.6%	40.1%	38.5%	24.2%	52.5%	28%	24.6%	–	19.8%	–
COc1ccc(C2CC(c3cccc(OCCCCOc4cccc(C5=NN(C(C)=O)C(c6ccc(OC)cc6)C5)c4)c3)=NN2C(C)=O)cc1 (stereo not drawn)	59.7%	46.3%	79.9%	54.7%	78.9%	67.2%	54.1%	75.8%	63.8%	57.4%
O=[N+]([O-])c1ccc(NC(=S)NNC(=S)Nc2ccc(F)cc2)cc1	105%	94.8%	90.7%	70.2%	103%	78.9%	68.7%	81.4%	103%	80.8%
CN1CCN(c2ccc(Nc3nc(NCCNS(=O)(=O)c4ccccc4)c4sccc4n3)cc2)CC1	98.6%	95.2%	95%	81.2%	142%	101%	76.4%	–	105%	95.3%
CCOC(=O)c1ccc(NC2=CC(=O)C(C)=C(C)C2=O)cc1	96.1%	94.6%	93.8%	73.9%	137%	89.9%	69.3%	–	54.4%	–
Clc1ccc2[nH]cc(-c3nn4cc(-c5cccnc5)nc4s3)c2c1	101%	84.1%	96.6%	71.6%	184%	87.8%	69.7%	–	84.3%	94.5%
N#C/C(=N\Nc1ccc(F)cc1)C(=O)Nc1cc(-c2ccccc2)nn1-c1ccccc1	4.66% (active)	5.52% (active)	1.17% (active)	3.54% (active)	26.6%	1.44% (active)	2.61% (active)	-4.27% (active)	15.7%	21.9%
CC(=O)OC[C@]12CC[C@@H](C(=O)/C=C/c3cccnc3)[C@@H]1[C@H]1CC[C@@H]3[C@@]4(C)CC[C@H](OC(C)=O)C(C)(C)[C@@H]4CC[C@@]3(C)[C@]1(C)CC2	-35.9% (active)	21.8%	19%	12.1%	38.5%	-55.5% (active)	12.2%	–	2.41% (active)	-5.14% (active)
CC/C(=C(/c1ccc(Cl)cc1)c1ccc(OCCN)cc1)c1ccccc1	105%	102%	104%	78.2%	115%	96.1%	74.6%	–	80.5%	–
CN1CCN(CCCCCC(=O)Nc2nc(-c3cccc(NS(=O)(=O)c4cccc5c(N(C)C)cccc45)c3)cs2)CC1	102%	74.7%	70.6%	75.1%	119%	88.4%	74.3%	88.6%	59.8%	39.5%
CCN1CCN(c2ccc(NC(=O)Nc3ccc4c(ccn4-c4ccnc(C(=O)NC)c4)c3)cc2C(F)(F)F)CC1	94.8%	86.3%	90.8%	71%	113%	74.7%	79.3%	–	7.75% (active)	10.9%
N#Cc1c(-c2cccs2)cc(-c2cnccn2)nc1SCC(=O)N/N=C/c1cccs1	78.5%	59%	52.1%	89.1%	65.1%	49.8%	30%	25.5%	90.6%	85.2%
COC(=O)[C@@H](Cc1c[nH]c2ccccc12)NC(=O)CCCCOc1cc(O)c2c(=O)cc(-c3ccccc3)oc2c1	90.5%	86.8%	95.2%	68.8%	132%	91.8%	71.9%	70%	83.1%	65.1%
CC(=O)OCCCCN1C=C/C(=C\C(=O)n2ccc3ccccc32)c2ccccc21	113%	75%	108%	71.6%	147%	94.8%	79.8%	–	102%	98%
N#Cc1cccc(-c2cc(-c3ccc4c(c3)OCCO4)[nH]n2)c1	47.3%	63.3%	49.2%	42.8%	76.8%	44.2%	35.8%	–	14.2%	23%
C#CCN(C)CCCOc1ccc(NC(=O)CCCCCCC(=O)NO)cc1Cl	32.7%	51.5%	41.2%	26.3%	1.34% (active)	20.3%	17.9%	–	15.5%	16.9%
CN1CCN(Cc2ccc(NC(=O)c3cncc(C#Cc4cnc(N)nc4)c3)cc2C(F)(F)F)CC1	-65.2% (active)	43.9%	11.5%	4.98% (active)	17.4%	7.78% (active)	0.371% (active)	-17.2% (active)	30.9%	21.9%
C=CCSC1=NC2C(N(CC)C(=O)N2CC)N1/N=C/C=C/c1ccccc1OC (stereo not drawn)	98.7%	83.7%	97.5%	68.3%	122%	74.7%	49.5%	55.1%	63.5%	70.6%
O=C(CSc1nnc(-c2ccc(Cl)cc2)n1-c1ccccc1)Nc1cccc(F)c1	88.4%	42.2%	13.7%	-15.2% (active)	-14.7% (active)	-31.8% (active)	14.1%	–	91.3%	85.8%
O=C(CCCCCCNC(=O)C(O)(O)C(F)(F)F)Nc1ccc(Cl)cc1	-13.7% (active)	39.2%	29.8%	8.11% (active)	3.6% (active)	0.488% (active)	3.96% (active)	9% (active)	22.4%	15.8%
C/C(=N\NC(=O)/C=C/CC(=O)O)c1nnn(-c2ccc([N+](=O)[O-])cc2)c1C	99.5%	101%	101%	87.8%	94.1%	104%	91.5%	–	109%	–
CN1CCN(c2ccc(Nc3nc(NCCNS(=O)(=O)c4ccc(Cl)cc4)c4sccc4n3)cc2)CC1	110%	91.6%	97.7%	80%	128%	98.2%	72.8%	94.2%	75.7%	73.6%
CS(=O)(=O)c1nccc(-c2c(-c3cccc(OCc4ccc(Cl)c(C(F)(F)F)c4)c3)nc3sccn23)n1	107%	78.9%	74.7%	0.98% (active)	112%	71.9%	73.7%	98.3%	13.2%	9.69% (active)
CC(C)C(/C=C/c1[nH]ncc1-c1cc(Cl)ccc1O)N1CCOCC1 (stereo not drawn)	91.3%	95.9%	97.7%	70%	119%	92.8%	69.7%	81.7%	97.7%	86%
